Assay results reported in PubChem BioAssay (NCATS).
Results filed as inconclusive are left out. Values without a mark were called inactive. Active and inactive are the calls of the source. Calls come from the whole dose curve; as a rule, active = well fitted cell-killing curve with a large enough effect; inconclusive = small, poorly fitted or top-dose-only effect; inactive = no such curve, though single readings can be large or run the other way.

Test: qHTS of pediatric cancer cell lines to identify multiple opportunities for drug repurposing: Primary screen for NB1643 cells (AID 1347099); note: nearly all actives have a fitted effect of over 50% in size
Details: NB1643 neuroblastoma viability, CellTiter-Glo luminescence, 48 h; series mostly up to 46 µM; activity change, negative = cytotoxic: at the top concentration
Text: Drug repurposing or repositioning has been offered as a strategy for drug development in oncology programs. This approach has special potential for childhood cancers and other rare or orphan diseases, where the expected return on new drug development has been a disincentive to pharmaceuticals. […] In this project we exploit the poly-pharmacology of drugs to discover new indications via phenotypic screening of a panel of 19 well-characterized cell lines derived from solid tumors seen in children and adolescents. The goal is to identify approved drugs with previously unrecognized anticancer properties that has the potential to reveal new mechanisms and biological processes involved in carcinogenesis or drug resistance. We employed a titration-based paradigm (quantitative high-throughput screening or qHTS), where all compounds were tested at multiple concentrations for their effect on cell viability. Concentration-response curves (CRCs) were derived directly from the primary screen, and both potency and efficacy values were used to identify compounds with robust bioactivity profiles. We screened the NIH Chemical Genomics Center (NCGC) Pharmaceutical Collection (NPC) and Mechanism Interrogation Plate (MIPE) small molecule collections of approved and investigational compounds against these cell lines; and measured metabolically active cells after 48 hours of compound treatment as a proxy for cell viability. […] Assay Submitter: Nathalia J. Martinez, National Center for Advancing Translational Sciences, National Institutes of Health, Rockville, MD, USA; email: natalia.martinez@nih.gov Shen, M et al. Quantitative high-throughput phenotypic screening of pediatric cancer cell lines identifies multiple opportunities for drug repurposing. Oncotarget 2017 Dec 19;9(4):4758-4772. PMID 29435139.
The cells were obtained from University of North Carolina (UNC), Pediatric Preclinical Testing Program (PPT), and Coriell Institute (CI). qHTS cell viability assay: Cells were assayed in growth media at a density of 500-1,000 cells/well. Five microliters of cells were dispensed into 1,536-well, white, solid-bottom, TC-treated plates (Greiner Bio One) using a multidrop dispenser and incubated at 37 degrees C, 5% CO2, under a humidified atmosphere for 5 hours. Twenty-three nanoliters of compounds and controls (neutral control DMSO or positive control bortezomib at final concentration of 2.3 µM) were subsequently transferred by Kalypsys pintool. For primary screens, the MIPE collection was tested at 11-point dilutions (final concentrations range from 0.78 nM to 46 µM) and the NPC collection at 8-point dilutions (final concentrations range from 0.59 nM to 46 µM). Compounds tested in follow-up screens were assayed at 11-point dilutions. Cells were incubated for 48 hours, followed by addition of 3 µL of CellTiter-Glo (Promega). After a 15 min incubation at room temperature, samples were analyzed for luminescence intensity using a ViewLux High-throughput CCD imager equipped with clear filters.
Potency is the fitted concentration of half-maximal effect.

SMILES | activity change, negative = cytotoxic | Potency
CC(=O)[C@@]1(O)CC[C@H]2[C@@H]3CCC4=CC(=O)CC[C@]4(C)[C@H]3CC[C@@]21C | -14.8% | 
O=C(O)CN(CCN(CC(=O)O)CC(=O)O)CCN(CC(=O)O)CC(=O)O | 4.6% [at 16.1 µM] | 
CCN(CC)CCCN(c1ccccc1)C1Cc2ccccc2C1 | -13.1% | 
Cc1cc(C)c(/C=C2\C(=O)Nc3ccccc32)[nH]1 | -19.9% | 
CCN(CC)CCNC(=O)c1ccc(NC(C)=O)cc1 | -8.53% | 
CCN1CCc2nc(N)oc2CC1 | 23.6% | 
O=C1NCN(c2ccccc2)C12CCN(CCCC(c1ccc(F)cc1)c1ccc(F)cc1)CC2 | -16.4% | 
CN(C)CCN(Cc1cccs1)c1ccccn1 | 7.41% | 
CC(=O)[C@]1(O)Cc2c(O)c3c(c(O)c2[C@@H](O[C@H]2C[C@H](N)[C@H](O)[C@H](C)O2)C1)C(=O)c1ccccc1C3=O |  | 376 nM (active)
O=C(O)CP(=O)(O)O | 7.34% | 
COc1cc(C(=O)OCCCN2CCCN(CCCOC(=O)c3cc(OC)c(OC)c(OC)c3)CC2)cc(OC)c1OC | -14% | 
CC(C(=O)O)c1ccc(CC2CCCC2=O)cc1 (stereo not given) | 3.73% | 
OCCN1CCN(CCCN2c3ccccc3C=Cc3ccccc32)CC1 | -0.945% | 
CCC(=O)c1ccc2c(c1)N(CCCN(C)C)c1ccccc1S2 | 0.69% | 
NC(=O)c1cn(Cc2c(F)cccc2F)nn1 | 0% | 
Nc1c2c(nc3ccccc13)CCCC2O (stereo not given) | -2.3% | 
CC(=O)Nc1nnc(S(N)(=O)=O)s1 | 25.4% | 
O=C1CC2(CCCC2)CC(=O)N1CCCCN1CCN(c2ncccn2)CC1 | -6.03% | 
Cc1scc2c1N(C(=O)CN1CCN(C)CC1)c1ccccc1NC2=O | 0% | 
CNCCC(Oc1ccccc1OC)c1ccccc1 (stereo not given) | 8.07% | 

SMILES | activity change, negative = cytotoxic | Potency
Cc1ccc(/C(=C\CN2CCCC2)c2ccccn2)cc1 | -14.2% | 
CCOC(=O)c1cnc2c(cnn2CC)c1NN=C(C)C | 0% | 
CN(C(=O)CCCOc1ccc2[nH]c(=O)ccc2c1)C1CCCCC1 | -8.96% | 
C=CCc1ccccc1OCC(O)CNC(C)C (stereo not given) | 0.866% | 
CC(C)(C)NCC(O)c1cc(O)cc(O)c1 (stereo not given) | 10.9% | 
C[N+](C)(C)CCOC(=O)CCC(=O)OCC[N+](C)(C)C | 14.9% | 
CCCCCCCC/C=C\CCCCCCCC(=O)NCc1ccc(O)c(OC)c1 | -8.44% | 
COCCc1ccc(OCC(O)CNC(C)C)cc1 (stereo not given) | 2.22% | 
COc1ccc(CN(CCN(C)C)c2ccccn2)cc1 | -1.3% | 
NC(=O)N1c2ccccc2C=Cc2ccccc21 | 21.8% | 
CCCCNC(=O)NS(=O)(=O)c1ccc(C)cc1 | -4.72% | 
CC(N=C(NC#N)Nc1ccncc1)C(C)(C)C (stereo not given) | 4.26% | 
c1cc(CN2CCCCC2)cc(OCCCNc2nc3ccccc3s2)c1 | -6.64% | 
c1cnc(N2CCN(Cc3ccc4c(c3)OCO4)CC2)nc1 | 18.4% | 
CN(C)CC/C=C1\c2ccccc2COc2ccccc21 | -9.54% | 
COC(=O)[C@H]1[C@H]2C[C@@H]3c4[nH]c5cc(OC)ccc5c4CCN3C[C@H]2C[C@@H](OC(=O)c2cc(OC)c(OC)c(OC)c2)[C@@H]1OC | -12.2% | 
CSc1ccc(C(=O)c2[nH]c(=O)[nH]c2C)cc1 | 8.5% | 
C[N+](C)(C)CCOC(N)=O | 27% | 
CCNC(=O)N1CCN(CCCC(c2ccc(F)cc2)c2ccc(F)cc2)CC1 | 5.09% | 
CN(C)CC[C@@H](c1ccc(Br)cc1)c1ccccn1 | 1.68% | 
